# Assay outcomes deposited in PubChem BioAssay by Johns Hopkins Ion Channel Center.
# KCNQ2 block: KCNQ2 (rat) channel inhibition | O88943 | CHO-K1 KCNQ2, FluxOR thallium flux, 20 min; stronger effect = lower value | B-score at 10 µM | actives 1.1% (n = 310,000);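 active means fluorescence ratio B-score at most minus 3 library SDs, with starting brightness B-score within 2 library SDs, cut at about -5.5 in these data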
# KCNQ2 pot: potentiators of rat KCNQ2 potassium channel | O88943 | CHO-K1 KCNQ2, FluxOR thallium flux fluorescence; stronger effect = higher value | B-score at 10 µM | actives 0.54% (n = 310,000) | AID 2239;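 active means fluorescence ratio B-score at least 3 SD of library B-scores, with initial fluorescence B-score within 3 of them, cut at about 5.3 in these data; same plate scores as AID 2156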;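 further: B-score of peak minus minimum over baseline fluorescence ratio after K+ and Tl+ stimulus; positive B-score means potentiation of KCNQ2 with more thallium influx and brighter signal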
# Kir21 conf inh: confirmation of mouse Kir2.1 potassium channel inhibitors; shares compounds with KCNQ2 pot; actives 41% (n = 2,300); Kir2.1-expressing cells, FluxOR thallium flux fluorescence; stronger effect = lower value; Tl flux remaining, % of negative control (stronger effect = lower value), % at 10 µM;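 active means Primary-screen hit whose thallium flux fell at least 3 control SD below untreated wells in both duplicates, with normal baseline fluorescence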;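 further: 0% = blank wells without stimulus and 100% = stimulated no-compound controls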
# HEK293 Tl flux: parental HEK293 activity in Kir2.1 inhibitor counter-screen; shares compounds with KCNQ2 pot; parental HEK293 cells, FluxOR thallium flux fluorescence; 0% = unstimulated blank wells; FluxOR signal as % of negative control (100 = no effect), % at 10 µM; actives 19% (n = 2,300);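 active means dye signal at least 3 control SD above or below untreated wells in both duplicates, raw fluorescence within 3, either direction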;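 further: percent is based on the flux ratio of peak minus minimum fluorescence over baseline F0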
# CHO-K1 Tl ctr: alters thallium flux in parental CHO-K1 cells, KCNQ2 counter-screen | shares compounds with KCNQ2 pot | FluxOR thallium flux fluorescence; zero = vehicle mean+3SD, 100% = vehicle-minus-blank window | activity increase over 3SD of controls, % at 10 µM | actives 43% (n = 1,200) | AID 2282;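 active means signal rise of at least 3 SD above the untreated control mean, in both duplicate wells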;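 further: counter screen of KCNQ2 potentiator hits so any rise reflects channel-independent effects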
# KCNQ1 sel pot: selectivity of KCNQ2 potentiators: effect on human KCNQ1. shares compounds with KCNQ2 pot. CHO KCNQ1 stable, FluxOR thallium flux fluorescence; beyond 3SD, as % of vehicle-control signal. activation over 3SD threshold, % at 10 µM. actives 28% (n = 1,200). AID 2283;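 active means fluorescence ratio rise of at least 3 SD of vehicle wells above their mean, in both replicate wells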;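 further: 0% = vehicle mean plus 3 SD and 100% = vehicle minus unstimulated blank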
# Target sequence (P51787 whole entry, looked up): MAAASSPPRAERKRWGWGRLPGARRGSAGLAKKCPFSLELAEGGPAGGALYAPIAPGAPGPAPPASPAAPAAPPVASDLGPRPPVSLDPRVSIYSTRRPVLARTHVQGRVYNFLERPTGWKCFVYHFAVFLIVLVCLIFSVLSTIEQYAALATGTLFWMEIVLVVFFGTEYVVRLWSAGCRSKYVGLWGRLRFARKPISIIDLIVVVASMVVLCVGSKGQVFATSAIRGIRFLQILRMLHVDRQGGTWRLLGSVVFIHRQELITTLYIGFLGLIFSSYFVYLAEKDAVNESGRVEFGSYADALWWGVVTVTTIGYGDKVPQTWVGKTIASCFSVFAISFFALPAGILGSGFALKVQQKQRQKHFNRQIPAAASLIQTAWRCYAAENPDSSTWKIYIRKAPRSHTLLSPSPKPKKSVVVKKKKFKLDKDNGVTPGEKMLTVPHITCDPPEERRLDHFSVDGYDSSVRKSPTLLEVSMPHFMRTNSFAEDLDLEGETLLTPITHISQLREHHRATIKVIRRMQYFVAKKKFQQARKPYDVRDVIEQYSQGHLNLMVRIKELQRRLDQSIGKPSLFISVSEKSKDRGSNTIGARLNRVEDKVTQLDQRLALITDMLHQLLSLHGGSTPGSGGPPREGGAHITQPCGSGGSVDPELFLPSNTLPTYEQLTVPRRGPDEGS
# KCNQ2 pot conf: rat KCNQ2 channel potentiator confirmation | shares compounds with KCNQ2 pot | CHO-KCNQ2 cells, FluxOR thallium flux fluorescence | potentiation, less the hit threshold, % at 10 µM | actives 68% (n = 1,200);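 active means fluorescence ratio rising 3 SD or more over the vehicle control mean in both replicates, plus primary screen hit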;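 further: peak minus minimum thallium fluorescence divided by baseline after K/Tl stimulus; 0% = vehicle mean plus 3 SD and 100% = vehicle minus unstimulated blank difference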
# Kir21 spec: tests whether KCNQ2 potentiators also affect mouse Kir2.1. shares compounds with KCNQ2 pot. HEK293 Kir2.1, FluxOR thallium flux fluorescence. activity over 3SD threshold, % at 10 µM. actives 2% (n = 1,200). AID 2345;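 active means fluorescence ratio rise of at least 3 SD above the vehicle-control mean, seen in both replicates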;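 further: 0% = vehicle mean plus 3 SD and 100% = vehicle minus no-stimulus blank window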
# KCNQ2 W236L pot: KCNQ2 potentiators acting on retigabine-insensitive rat KCNQ2 W236L mutant | shares compounds with KCNQ2 pot | CHO KCNQ2-W236L, automated patch clamp current | current increase over 3SD of negative controls (%), stronger effect = higher value, % at 25 µM | actives 10% (n = 940) | AID 2558;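 active means current increase at least 3 SD of the untreated controls above them in both duplicate recordings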
# Active calls of the source: *; i = inactive; · = no result shown. Hits are enriched below; roughly 1.6% of the tested compounds scored in any of these assays.
SMILES,KCNQ2 block,KCNQ2 pot,Kir21 conf inh,HEK293 Tl flux,others
CC(C)N(CCNC(=O)c1nn(Cc2ccccc2)c(=O)c2ccccc12)C(C)C,i,0.17,·,·,
COc1ccc(CCNC(=O)CCS(=O)(=O)c2ccc3nc(C)sc3c2)cc1OC,i,·,·,·,
CC(/C=N/NC(=O)c1ccccc1F)c1ccccc1 (stereo not given),i,0.73,·,·,
Cc1nn2c(N3CCN(C)CC3)cc(C(C)(C)C)nc2c1-c1ccccc1,i,·,·,·,
NNc1cc(C(=O)O)ccc1Cl,i,0.79,·,·,
COc1cc(NS(=O)(=O)c2ccc(Nc3nc(-c4ccccc4)cs3)cc2)nc(OC)n1,i,1.82,i,i,
CCCCCC(NC(=O)C1CCN(C(=O)[C@@H](NS(=O)(=O)c2ccc(C)cc2)C(C)C)CC1)C(=O)O (stereo not given in full),i,0.79,·,·,
CCC(=O)c1ccc(OCC(O)CNCc2ccc(F)cc2)cc1 (stereo not given),i,0.66,·,·,
CCCC1=Nc2cc(C(=O)N3CCCC3)ccc2Sc2ccc(C)cc21,i,·,·,·,
CCCCOC1(c2ccccc2)OC(=O)c2ccccc21 (stereo not given),i,·,·,·,
Cc1cc(C(F)F)n2ncc(C(=O)N3CCc4ccccc4C3)c2n1,i,0.89,·,·,
CCN(CC)S(=O)(=O)c1cccc(C(=O)OCC(=O)Nc2ccccc2OC(F)F)c1,i,0.51,·,·,
Cn1nc(C(=O)NCc2cccs2)c2ccccc2c1=O,i,·,·,·,
Cc1cccc(NC(=O)Cn2nnc3sc4c(c3c2=O)CC(C)(C)OC4)c1,i,·,·,·,
Cc1ccc(CSc2nnc(CCNC(=O)OC(C)(C)C)o2)cc1,i,·,29.0%*,i,
COc1ccc(NC(=O)c2sc3nc(N4CCOCC4)c4c(c3c2N)CC(C)(C)OC4)cc1,i,·,·,·,
COc1ccc(CCN2CCCC(CN(C)Cc3cccc(OC)c3)C2)cc1 (stereo not given),i,0.89,33.0%*,i,
COCCNC(=O)CCC1CCN(Cc2cccc(Oc3ccccc3)c2)CC1,i,0.77,·,·,
O=c1[nH]c(C(Cl)(Cl)Cl)nc2ccc3ccccc3c12,i,6.63*,i,174.5%*,CHO-K1 Tl ctr=-18.4;KCNQ1 sel pot=38.3*;KCNQ2 pot conf=5.6*;Kir21 spec=-18.9;KCNQ2 W236L pot=i
CC(C)Cc1nc(SCC(=O)N2CCCC2)c2c(=O)n(C)c(=O)n(C)c2n1,i,6.52*,i,i,CHO-K1 Tl ctr=32.6*;KCNQ1 sel pot=-10.3;KCNQ2 pot conf=19.4*;Kir21 spec=-8.8;KCNQ2 W236L pot=i
Cc1ccc(Cc2c[nH]c(=S)s2)cc1,i,7.87*,i,386.0%*,CHO-K1 Tl ctr=-3.3;KCNQ1 sel pot=-10.1;KCNQ2 pot conf=62.6*;Kir21 spec=-17.5;KCNQ2 W236L pot=i
COc1ccc(CN(C)CC2CCCN(CCc3ccc(F)cc3)C2)c(OC)c1OC (stereo not given),i,·,·,·,
C=CCn1c(=S)[nH]c2sc3c(c2c1=O)CCCC3,i,11.2*,i,297.5%*,CHO-K1 Tl ctr=-3.7;KCNQ1 sel pot=-25.2;KCNQ2 pot conf=63.4*;Kir21 spec=-24.6;KCNQ2 W236L pot=i
CCOc1ccc(Cl)cc1S(=O)(=O)N1CCC(C(=O)NCC2CCCO2)CC1 (stereo not given),i,1.06,·,·,
Cc1cc(C)cc(N(CC(=O)NC2CCCC2)C(=O)CCC(=O)Nc2nc(C)cs2)c1,i,·,·,·,
SMILES,KCNQ2 block,KCNQ2 pot,Kir21 conf inh,HEK293 Tl flux,others
CCN(Cc1ccc(OC)c(COC)c1)CC1CCCN(CCc2cccc(OC)c2)C1 (stereo not given),i,0.77,·,·,
CCOc1ccc(Nc2nc(N)c3ccccc3n2)cc1,i,0.08,50.5%*,i,
O=C(NNC1=C(C(=O)C(F)(F)F)CCC1)c1cccnc1,i,19.9*,i,64.0%*,CHO-K1 Tl ctr=-16.5;KCNQ1 sel pot=-19.2;KCNQ2 pot conf=34.7*;Kir21 spec=-21.3
CCC1CN(C)C2Cc3c([nH]c4ccccc34)C(=O)CC1C2C(=O)OC (stereo not given),i,·,·,·,
O=C(CCCc1nc(-c2ccc(Cl)cc2)no1)NC1CCCCC1,i,·,·,·,
Oc1c(Cl)cc(Cl)c2cccnc12,i,7.78*,i,176.0%*,CHO-K1 Tl ctr=-12.3;KCNQ1 sel pot=-14.8;KCNQ2 pot conf=11.3*;Kir21 spec=-12.0;KCNQ2 W236L pot=i
CCOC(=O)N1CCc2c(sc3c2c(=O)n(Cc2ccccc2)c(=O)n3CC(=O)NCC2CCCO2)C1 (stereo not given),i,0.43,·,·,
